The results in this text go back to ChEMBL document CHEMBL3988442, “University of Dundee, Small-Polar-MMV Screening Library” (2021).

Molecules are shown by their SMILES. For part of these data: Results with a measured potency or affinity are listed apart.

What all share (parameters): scale not given: direction of the effect not stated beside the values
Assay [1] has as its target Protein translocase subunit SecA (Escherichia coli (strain K12)) (UniProt P10408). The experiment in a line: Assay to Identify E. coli SecA ATPase Inhibitors. The format is functional. The note with it: 30 µM.
In assay [2] the target is T1, Ubiquitin-activating enzyme e1, putative (Leishmania donovani (strain BPK282A1)) (UniProt E9BSI1).
T1 sequence (whole entry): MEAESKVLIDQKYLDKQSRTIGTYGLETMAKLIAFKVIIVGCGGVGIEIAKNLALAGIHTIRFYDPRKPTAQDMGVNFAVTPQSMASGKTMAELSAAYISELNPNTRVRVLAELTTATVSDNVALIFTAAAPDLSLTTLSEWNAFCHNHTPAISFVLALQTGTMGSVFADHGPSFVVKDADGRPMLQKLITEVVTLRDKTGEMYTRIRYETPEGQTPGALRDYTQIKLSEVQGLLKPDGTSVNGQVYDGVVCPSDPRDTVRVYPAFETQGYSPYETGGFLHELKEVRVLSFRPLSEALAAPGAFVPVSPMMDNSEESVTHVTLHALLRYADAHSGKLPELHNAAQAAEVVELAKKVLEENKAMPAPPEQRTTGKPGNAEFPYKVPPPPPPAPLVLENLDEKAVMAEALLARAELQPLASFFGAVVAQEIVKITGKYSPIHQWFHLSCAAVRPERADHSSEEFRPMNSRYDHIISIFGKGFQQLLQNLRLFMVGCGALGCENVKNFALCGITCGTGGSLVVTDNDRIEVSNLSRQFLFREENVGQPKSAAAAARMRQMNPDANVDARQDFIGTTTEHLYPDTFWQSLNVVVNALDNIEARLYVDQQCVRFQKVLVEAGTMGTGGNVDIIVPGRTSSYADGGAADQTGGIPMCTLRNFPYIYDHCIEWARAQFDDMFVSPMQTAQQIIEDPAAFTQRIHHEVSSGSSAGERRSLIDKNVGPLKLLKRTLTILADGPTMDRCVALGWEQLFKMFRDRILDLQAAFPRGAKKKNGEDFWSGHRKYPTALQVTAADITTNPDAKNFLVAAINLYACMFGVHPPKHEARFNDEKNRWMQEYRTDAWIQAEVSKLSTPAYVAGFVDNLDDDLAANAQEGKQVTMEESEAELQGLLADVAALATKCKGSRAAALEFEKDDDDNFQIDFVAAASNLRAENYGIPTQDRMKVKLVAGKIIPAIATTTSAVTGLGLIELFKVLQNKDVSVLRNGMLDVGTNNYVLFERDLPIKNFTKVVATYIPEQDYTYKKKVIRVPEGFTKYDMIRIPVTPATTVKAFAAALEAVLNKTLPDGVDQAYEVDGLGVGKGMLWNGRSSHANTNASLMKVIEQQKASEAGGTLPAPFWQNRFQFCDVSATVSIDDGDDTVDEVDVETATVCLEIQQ
Kind of assay: Leishmania donovani Ubiquitin Activating Enzyme (LdE1). The format is functional. The conditions noted are these: 30 µM.

The target of assay [3] is Sialic acid-binding Ig-like lectin 9 (Homo sapiens) (UniProt Q9Y336). The experiment in a line: Hs-Siglec9 ALPHAscreen SOP 20170721. The conditions noted are these: 10 µM.
The subject of another assay is Trypanosoma cruzi. Kind of assay: Trypanosoma cruzi phosphomannomutase and mannose-1-phosphate guanylyltransferase assay. The note with it: 10 µM. In kind it is functional.
In assay [4] the target is T2, Arginase-2, mitochondrial (Homo sapiens) (UniProt P78540).
T2 sequence (whole entry): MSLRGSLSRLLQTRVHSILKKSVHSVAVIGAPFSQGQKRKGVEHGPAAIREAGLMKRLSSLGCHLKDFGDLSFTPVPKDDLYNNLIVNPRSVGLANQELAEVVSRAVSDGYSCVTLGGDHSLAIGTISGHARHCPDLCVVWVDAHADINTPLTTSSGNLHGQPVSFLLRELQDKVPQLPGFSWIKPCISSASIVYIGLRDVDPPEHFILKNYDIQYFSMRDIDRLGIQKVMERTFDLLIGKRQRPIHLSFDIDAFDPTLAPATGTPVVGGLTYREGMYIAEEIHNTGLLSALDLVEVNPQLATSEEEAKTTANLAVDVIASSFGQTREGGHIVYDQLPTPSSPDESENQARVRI
The experiment in a line: in vitro enzyme assay to detect the production of urea directly proportional to the activity of Arginase II. Note: in the data most compounds retested in dose-response had high values. In kind it is functional. The conditions noted are these: 33.3 µM.

Assay [5] has as its target T3, Proteasome subunit beta (Trypanosoma cruzi) (UniProt O96673).
T3 sequence (whole entry): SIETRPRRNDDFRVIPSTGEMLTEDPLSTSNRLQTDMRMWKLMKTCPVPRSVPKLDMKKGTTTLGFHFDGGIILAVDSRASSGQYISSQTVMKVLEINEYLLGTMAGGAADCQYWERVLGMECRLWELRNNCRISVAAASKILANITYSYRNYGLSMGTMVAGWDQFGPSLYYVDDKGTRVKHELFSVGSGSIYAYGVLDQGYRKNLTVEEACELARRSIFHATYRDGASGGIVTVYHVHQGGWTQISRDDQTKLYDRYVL
The experiment in a line: Trypanosoma cruzi proteasome chymotrypsin-like activity (TcProtChymo) assay. Note: in the data most compounds retested in dose-response had high values. In kind it is functional. The conditions noted are these: 9.37 µM.

For another assay, the species on record is Homo sapiens. Kind of assay: To identify inhibition of the IFN signalling (Jak-Stat) pathway via expression of an eGFP reporter gene under the control of an IFN-stimulated response element (ISRE) containing MxA promoter. The format is functional. The note with it: 30 µM. (In general: A reporter such as luciferase makes a cellular process visible.)
Assay [6] concerns the target T4, Tyrosyl-tRNA synthetase, putative (Trypanosoma cruzi (strain CL Brener)) (UniProt Q4DSP6).
T4 sequence (whole entry): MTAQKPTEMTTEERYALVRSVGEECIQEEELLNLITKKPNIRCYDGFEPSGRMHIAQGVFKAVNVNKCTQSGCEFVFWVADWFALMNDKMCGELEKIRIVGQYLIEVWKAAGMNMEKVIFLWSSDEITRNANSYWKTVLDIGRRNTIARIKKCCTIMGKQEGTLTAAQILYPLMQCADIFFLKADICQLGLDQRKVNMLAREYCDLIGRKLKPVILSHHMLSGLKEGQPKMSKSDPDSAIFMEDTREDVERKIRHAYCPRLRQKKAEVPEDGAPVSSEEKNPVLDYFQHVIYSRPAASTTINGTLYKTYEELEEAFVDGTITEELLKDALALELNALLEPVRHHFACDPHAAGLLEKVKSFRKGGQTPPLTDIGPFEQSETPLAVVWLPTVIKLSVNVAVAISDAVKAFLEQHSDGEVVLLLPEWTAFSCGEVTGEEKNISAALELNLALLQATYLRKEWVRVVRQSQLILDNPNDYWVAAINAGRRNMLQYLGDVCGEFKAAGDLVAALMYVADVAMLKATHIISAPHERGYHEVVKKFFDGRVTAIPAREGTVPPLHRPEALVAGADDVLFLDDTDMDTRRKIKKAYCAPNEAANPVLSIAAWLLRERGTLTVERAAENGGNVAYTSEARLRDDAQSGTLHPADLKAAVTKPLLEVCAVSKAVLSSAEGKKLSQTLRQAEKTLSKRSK
Kind of assay: Trypanosoma cruzi tyrosyl tRNA synthetase (TcYRS) _High Tyrosine SOP. Note: in the data most compounds retested in dose-response had high values. The format is functional. The note with it: 30 µM.

In assay [7] the target is T4, Tyrosyl-tRNA synthetase, putative (Trypanosoma cruzi (strain CL Brener)). The experiment in a line: Trypanosoma cruzi tyrosyl tRNA synthetase (TcYRS) SOP. The format is functional. The note with it: 30 µM.
Assay [8] concerns the target Chromo domain-containing protein 1 (Saccharomyces cerevisiae (strain ATCC 204508 / S288c) (Baker's yeast)) (UniProt P32657). Kind of assay: ScCHD-1 Enzyme Inhibition Assay. Note: in the data most compounds retested in dose-response had high values. The format is functional. The conditions noted are these: 30 µM.

Sequence of Sialic acid-binding Ig-like lectin 9 (Homo sapiens) (Q9Y336 whole entry): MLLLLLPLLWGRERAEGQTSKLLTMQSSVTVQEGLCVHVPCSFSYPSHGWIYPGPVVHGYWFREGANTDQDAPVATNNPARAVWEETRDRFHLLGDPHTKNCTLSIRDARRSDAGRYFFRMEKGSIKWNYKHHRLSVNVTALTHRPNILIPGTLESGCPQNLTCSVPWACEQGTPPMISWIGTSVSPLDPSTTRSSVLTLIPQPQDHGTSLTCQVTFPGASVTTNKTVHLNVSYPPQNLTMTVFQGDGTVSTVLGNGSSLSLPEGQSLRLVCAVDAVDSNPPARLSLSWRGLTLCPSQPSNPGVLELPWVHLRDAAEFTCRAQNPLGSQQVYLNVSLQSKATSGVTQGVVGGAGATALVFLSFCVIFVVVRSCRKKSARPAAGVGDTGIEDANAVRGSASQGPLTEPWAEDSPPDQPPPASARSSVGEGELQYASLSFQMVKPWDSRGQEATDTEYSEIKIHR
Sequence of Chromo domain-containing protein 1 (Saccharomyces cerevisiae (strain ATCC 204508 / S288c) (Baker's yeast)) (P32657 whole entry, the tested form may be a part): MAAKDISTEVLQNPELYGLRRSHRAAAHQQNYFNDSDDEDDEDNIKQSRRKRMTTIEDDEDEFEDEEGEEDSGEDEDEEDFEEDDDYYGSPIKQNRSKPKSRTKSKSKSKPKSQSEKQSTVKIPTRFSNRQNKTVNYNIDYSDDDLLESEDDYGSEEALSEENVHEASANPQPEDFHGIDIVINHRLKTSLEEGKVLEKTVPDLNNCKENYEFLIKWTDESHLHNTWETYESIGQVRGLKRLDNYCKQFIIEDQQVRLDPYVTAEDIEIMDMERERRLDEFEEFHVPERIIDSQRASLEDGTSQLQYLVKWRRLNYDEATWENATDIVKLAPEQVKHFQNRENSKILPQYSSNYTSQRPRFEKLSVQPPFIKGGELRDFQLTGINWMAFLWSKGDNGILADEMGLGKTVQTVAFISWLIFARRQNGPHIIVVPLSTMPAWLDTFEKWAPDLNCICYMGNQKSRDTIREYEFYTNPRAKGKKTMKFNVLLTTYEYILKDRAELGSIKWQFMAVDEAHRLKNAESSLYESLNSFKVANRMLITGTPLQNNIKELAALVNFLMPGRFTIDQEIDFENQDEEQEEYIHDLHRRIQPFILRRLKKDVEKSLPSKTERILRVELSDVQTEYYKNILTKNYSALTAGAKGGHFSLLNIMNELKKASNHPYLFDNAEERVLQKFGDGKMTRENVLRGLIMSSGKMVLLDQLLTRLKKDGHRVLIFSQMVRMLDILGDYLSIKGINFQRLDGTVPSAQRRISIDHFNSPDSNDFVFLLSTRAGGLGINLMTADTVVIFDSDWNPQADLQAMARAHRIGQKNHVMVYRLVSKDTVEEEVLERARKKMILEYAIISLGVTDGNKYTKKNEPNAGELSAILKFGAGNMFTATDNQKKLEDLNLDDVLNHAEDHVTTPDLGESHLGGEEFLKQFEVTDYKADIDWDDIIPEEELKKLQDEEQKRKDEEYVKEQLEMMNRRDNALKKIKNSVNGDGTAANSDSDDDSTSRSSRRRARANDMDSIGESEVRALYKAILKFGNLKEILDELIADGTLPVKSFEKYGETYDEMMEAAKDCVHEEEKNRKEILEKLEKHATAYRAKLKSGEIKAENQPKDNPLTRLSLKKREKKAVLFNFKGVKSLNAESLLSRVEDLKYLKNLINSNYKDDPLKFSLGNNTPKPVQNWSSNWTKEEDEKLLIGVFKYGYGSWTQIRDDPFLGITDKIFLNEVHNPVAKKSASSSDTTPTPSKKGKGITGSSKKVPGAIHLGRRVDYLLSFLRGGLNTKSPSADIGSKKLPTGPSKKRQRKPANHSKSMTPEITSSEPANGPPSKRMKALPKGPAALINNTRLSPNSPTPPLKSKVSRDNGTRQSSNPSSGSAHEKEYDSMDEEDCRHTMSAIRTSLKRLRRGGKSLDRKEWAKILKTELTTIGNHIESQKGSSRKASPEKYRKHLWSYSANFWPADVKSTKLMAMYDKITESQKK
Sequence of Protein translocase subunit SecA (Escherichia coli (strain K12)) (P10408 whole entry): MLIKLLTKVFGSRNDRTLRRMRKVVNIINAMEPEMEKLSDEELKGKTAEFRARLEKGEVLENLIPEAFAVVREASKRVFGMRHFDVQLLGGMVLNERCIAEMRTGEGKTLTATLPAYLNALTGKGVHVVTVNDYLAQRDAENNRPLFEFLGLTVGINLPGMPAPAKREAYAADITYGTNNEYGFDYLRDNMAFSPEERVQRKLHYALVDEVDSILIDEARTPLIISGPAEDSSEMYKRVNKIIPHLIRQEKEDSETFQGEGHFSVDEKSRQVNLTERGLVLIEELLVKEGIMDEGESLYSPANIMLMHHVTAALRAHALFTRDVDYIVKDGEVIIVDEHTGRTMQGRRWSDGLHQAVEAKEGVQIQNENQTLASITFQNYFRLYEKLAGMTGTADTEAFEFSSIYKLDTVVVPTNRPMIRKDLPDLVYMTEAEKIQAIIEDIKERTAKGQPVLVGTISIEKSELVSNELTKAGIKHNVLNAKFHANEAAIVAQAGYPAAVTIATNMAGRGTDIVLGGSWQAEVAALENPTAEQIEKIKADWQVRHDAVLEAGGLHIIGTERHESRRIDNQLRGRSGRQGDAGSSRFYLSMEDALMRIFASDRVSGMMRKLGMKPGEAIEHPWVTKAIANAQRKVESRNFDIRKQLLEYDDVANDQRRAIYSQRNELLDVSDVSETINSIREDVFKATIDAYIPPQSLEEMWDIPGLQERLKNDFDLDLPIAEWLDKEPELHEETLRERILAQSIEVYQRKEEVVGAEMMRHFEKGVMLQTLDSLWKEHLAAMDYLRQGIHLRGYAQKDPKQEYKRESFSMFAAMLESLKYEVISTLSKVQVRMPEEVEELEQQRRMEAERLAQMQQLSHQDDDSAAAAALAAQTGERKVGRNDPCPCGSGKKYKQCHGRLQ

As for `CCN1CCC2(CCC(=O)N2Cc2cccc(C)n2)CC1`, the Percent Effect in assay [1] is -2.48%; in assay [2], 9.09%; in [3], -0.0986%; with Trypanosoma cruzi, -0.188%; in assay [4], 0.457%; in [5], 2.49%. The Percent Effect in the assay filed under Homo sapiens is -13.7%; in assay [6], 7.73%; in assay [7] it was 15%; in assay [8], -11.3%.
As to `CN1CCN(c2cc(CNC(=O)c3ccc(=O)n(C)c3)ccn2)CC1`, the Percent Effect was -2.29% in [1]; 20.5% in [2]; -8.46% in assay [3]; 7.04% in the assay with Trypanosoma cruzi; 2.87% in assay [4]; 13.9% in assay [5]. Besides, the Percent Effect in the assay listed under Homo sapiens is 13.3%; in assay [6], -0.478%; in assay [7] it was 22.9%; in assay [8], -8.95%.
Consider `Cn1cc(N2CC3(COCCN(Cc4ccsc4)C3)OCC2=O)cn1` (stereo not given), for which the Percent Effect in assay [1] was -9.04%; in assay [2], -1.3%; in [3], 10.7%; in the assay on Trypanosoma cruzi, -1.46%; in assay [4], 0.405%; in assay [5], 2.21%. The Percent Effect in the assay filed under Homo sapiens is 6.9%; in assay [6] it was 4.74%; in [7] it was -5.13%; in assay [8], 2.44%.
With `O=C(NCCn1ccnc1)N1CCN(Cc2cccs2)CC1`, the Percent Effect was 2.19% in [1]; 18.2% in assay [2]; -6.1% in assay [3]; -9.14% with Trypanosoma cruzi; 2.66% in assay [4]; 21.9% in assay [5]. For the same compound, the Percent Effect in the assay listed under Homo sapiens was 12.6%; in [6], 4.9%; in assay [7], 16.5%; in [8], -9.63%.
Regarding `CC(Cn1cccn1)NC(=O)NCc1cccnc1OC1CCCC1` (stereo not given), the Percent Effect in assay [1] is -2.7%; in [2] it was 8%; in assay [3] it was -3.26%; in the assay with Trypanosoma cruzi, 4.42%; in [4], 0.887%; in assay [5] it was 8.06%. Besides, the Percent Effect in the assay listed under Homo sapiens is -10.3%; in [6], 0.526%; in [7] it was 10.3%; in assay [8] it was -8.77%.
Regarding `CNC(=O)CN1CCCC12CCN(C(=O)c1ccsc1)CC2`, the Percent Effect in assay [1] was -4.84%; in [2] it was 27.3%; in [3], 3.61%; in the assay on Trypanosoma cruzi, 3.94%; in assay [4], -1.83%; in assay [5] it was 5.06%. In addition, the Percent Effect in the assay listed under Homo sapiens is 1.81%; in assay [6] it was 6.76%; in [7], -92.5%; in assay [8], -11.2%.
For `Cc1nc([C@@H]2C[C@@H]3CCN(C(=O)Cc4ccsc4)C[C@H]3O2)no1`, the Percent Effect is -3.1% in assay [1]; -1.3% in assay [2]; -5.06% in assay [3]; -3.21% in the assay on Trypanosoma cruzi; -1.62% in assay [4]; 10.5% in [5]. Also, the Percent Effect in the assay listed under Homo sapiens was -23.3%; in assay [6] it was -1.58%; in assay [7], 0%; in assay [8] it was -2.29%.
`CC(=O)N1CCCn2nc(CNS(=O)(=O)c3cc(C)cs3)cc2C1`: the Percent Effect is -6.27% in assay [1]; 2.7% in assay [2]; -0.0396% in assay [3]; -2.42% in the assay on Trypanosoma cruzi; 4.54% in assay [4]; 4.11% in [5]. Also, the Percent Effect in the assay listed under Homo sapiens is 0.293%; in [6], 4.79%; in assay [7], 7.32%; in [8], 3.74%.
For `CNC(=O)CCCNCc1c(C)nn(C)c1N(C)C`, the Percent Effect is -0.3% in assay [1]; 0% in assay [2]; 14.5% in assay [3]; 1.22% in the assay on Trypanosoma cruzi; 2.87% in assay [4]; 2.3% in assay [5]. Moreover, the Percent Effect in the assay filed under Homo sapiens was -12.6%; in [6], 2.39%; in [7] it was 1.21%; in assay [8], -2.02%.
As for `CC(NC(=O)NCCCn1cncn1)c1ccccc1Cl` (stereo not given), the Percent Effect in [1] was 0.672%; in assay [2], 10.7%; in assay [3] it was -2.84%; in the assay on Trypanosoma cruzi, -7.63%; in assay [4] it was 3.99%; in assay [5], 7.72%. The Percent Effect in the assay filed under Homo sapiens was 13.4%; in assay [6], 3.68%; in assay [7] it was 12.8%; in assay [8], -11%.
Consider `CCn1cc(C(=O)N2CCCC(c3[nH]ncc3S(C)(=O)=O)C2)cn1` (stereo not given), for which the Percent Effect in [1] is -2.25%; in [2], 12%; in [3], -0.292%; in the assay with Trypanosoma cruzi, 0.395%; in assay [4], -0.443%; in assay [5], 13.1%. Further, the Percent Effect in the assay filed under Homo sapiens is -2.06%; in assay [6], 4.23%; in [7], 20%; in assay [8], -20.4%.
Regarding `Cc1ccc(NC(=O)C2CSCN2C(=O)c2cc[nH]n2)c(C)c1` (stereo not given), the Percent Effect in [1] was -2.87%; in [2], 5.13%; in [3], 9.07%; with Trypanosoma cruzi it was 4.79%; in assay [4], -0.41%; in [5], 0.768%. The Percent Effect was -8.73% in the assay filed under Homo sapiens, 3.35% in assay [6], 20.5% in assay [7] and -1.03% in [8].
